Screening results: PubChem, National Center for Advancing Translational Sciences (NCATS)
HT1080-NT tox – qHTS for induction of synthetic lethality in tumor cells producing 2HG: qHTS for the HT-1080-NT fibrosarcoma cell line | Potency, µM (top dose mostly 46.1 µM), without a hit: at the highest dose activity, negative = less viability, actives largely listed as cytotoxic | HT-1080-NT fibrosarcoma viability, CellTiter-Glo ATP luminescence, 48 h | 360,000 compounds, 1.6% hits | AID 686970, 2013;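 also: NT is the 2HG producing partner of a matched IDH1 knockdown line; potency is read from the fitted curve at half-maximal effect; 0% = DMSO-treated cells and -100% = media-only wells without cells; nearly all actives have a fitted effect of over 55% in size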
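Viability by CellTiter-Glo luminescence after 48 h compound exposure at 37C of HT-1080-NT cells (750/well, RPMI, 5% FBS). % activity scaled between DMSO wells and medium-only wells, then curve-fitted and categorized by curve class.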
TDP1 cell CPT – qHTS for Inhibitors of human tyrosyl-DNA phosphodiesterase 1 (TDP1): qHTS in cells in presence of CPT. chicken DT40 Tdp1-/-;hTDP1 cells + 20 nM CPT, ATP luminescence, 48 h. 420,000 compounds, 12% hits. AID 686979, 2013. Potency, µM (doses to about 46.2 µM), for inactives: top-dose activity change, negative = growth inhibition, hits mostly inhibitors; also: potency is read from the fitted curve at half-maximal effect; nearly all actives have a fitted effect of over 55% in size
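Chicken DT40 Tdp1-/- cells complemented with human TDP1, 400 cells/well, exposed to compounds plus 20 nM camptothecin for at least 48 h at 37 C; viability read as ATP content by CellTiter-Glo luminescence.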
uPA surface inh – qHTS for Inhibitors of Cell Surface uPA Generation; cell surface uPA generation assay, qHTS; Potency, µM (doses to about 38.3 µM), for the others: top-dose activity change, negative = inhibition, hits mostly inhibitors; 330,000 compounds, 0.31% hits; active = well fitted inhibition curve with a large enough effect; inconclusive = small, poorly fitted or top-dose-only effect; inactive = no such curve, though single readings can be large or run the other way; tested in mouse RAW 264.7 cells; also: potency is read from the fitted curve at half-maximal effect; nearly all actives have a fitted effect of over 55% in size
HT1080 IDH1KD tx – qHTS for induction of synthetic lethality in tumor cells producing 2HG: qHTS for the HT-1080-IDH1KD cell line. HT-1080 IDH1 knockdown viability, ATP luminescence, 48 h. Potency, µM (series often up to 46.1 µM), without a hit: at the highest dose activity, negative = toxicity, hits mostly cytotoxic. 360,000 compounds, 2% hits;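 also: potency is read from the fitted curve at half-maximal effect; 0% = DMSO wells and -100% = cell-free medium wells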
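CellTiter-Glo luminescence after 48 h compound exposure at 37 degrees C of IDH1-knockdown HT-1080 cells in 5% FBS RPMI. %Activity scaled between DMSO wells and cell-free media wells, with curves fitted and assigned curve classes.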
IL-1B inflam inh – qHTS for Inhibitors of Inflammasome Signaling: IL-1-beta AlphaLISA Primary Screen; 360,000 compounds, 4.7% hits; activity change, % at 57.5 µM; THP-1 LPS/ATP IL-1B secretion, AlphaLISA, 16 h; hits give low values; in the data active = activity change below about -50%; inconclusive = mostly about -30% to -49%
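Secreted IL-1B measured by AlphaLISA bead assay after 16 h compound exposure of THP-1 cells; compounds (final up to 57.5 uM) added 1 h before LPS (250 ng/mL) and ATP (1.25 mM) stimulation; lower signal means less secretion.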
TDP1 cell noCPT – qHTS for Inhibitors of human tyrosyl-DNA phosphodiesterase 1 (TDP1): qHTS in cells in absence of CPT; DT40 Tdp1-/- hTDP1 cells, no CPT, ATP luminescence, 48 h; Potency, µM (top dose mostly 46.2 µM), without a hit: at the highest dose activity change, negative = growth inhibition, actives largely listed as inhibitors; 420,000 compounds, 15% hits; also: potency is read from the fitted curve at half-maximal effect; nearly all actives have a fitted effect of over 55% in size
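No-CPT arm: Tdp1-/-;hTDP1 DT40 cells (400/well) plus compounds, incubated ≥48 hr at 37 °C. Readout CellTiter-Glo luminescence.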
The depositor's hits bear a star; ? = inconclusive; / = no result shown; [ ] = remark or other dose. Most compounds without a hit are left out; they make up all but 19% or so of the library. Unless noted, calls follow the shape of the dose curve; as a rule, active = well fitted curve in the direction sought with a large enough effect; inconclusive = small, poorly fitted or top-dose-only effect, or another doubt; inactive = no such curve, though single readings can be large; an effect the other way counts as inactive or inconclusive. Unless noted, % is scaled to controls: 0 for no effect and ±100 for the full control effect.

SMILES | HT1080-NT tox | TDP1 cell CPT | uPA surface inh | HT1080 IDH1KD tx | IL-1B inflam inh | TDP1 cell noCPT
C[C@@H]1CN([C@@H](C)CO)C(=O)CCCn2nncc2CO[C@@H]1CN(C)C(=O)Nc1ccnc(N2CCOCC2)c1 | 11.2% | -6.7% | / | 7.2% | 17.8 | -12.7%
COc1ccc(C2OC3C(CO)OC(n4cnc5c(=O)[nH]c(N)nc54)C3O2)cc1 (stereo not given) | / | 0.1% | / | / | / | 0.0%
Cc1c2cnn(-c3ccccc3)c(=O)c2c(C)n1CC(=O)N1CCN(c2cccc(Cl)c2)CC1 | / | 18.4µM* | / | / | / | 13µM*
COc1ccc(CCNC(=O)c2ccc(Cn3c(=O)c4ccccc4n(Cc4cccc(F)c4)c3=O)cc2)cc1OC | / | 16.4µM* | / | / | / | 16.4µM*
O=C(Cc1ccc(F)cc1)N[C@@H]1c2ccccc2CC[C@H]1OCc1ccccc1 | -0.4% | -15.7% | 4.3% | -1.5% | -7.9 | -24.3%
CCN(CC)c1nc2c(c(=O)[nH]c(=O)n2C)n1CCCc1ccccc1 | -7.5% | ? | -3.3% | -19.4% | -20.8 | 10.3µM*
CCOc1cc(CNC(=O)CSc2n[nH]c(-c3ccccc3)n2)cc(OCC)c1OCC | / | 20.6µM* | / | / | / | ?
C(=Nc1cccnc1)c1ccc2ccccc2n1 | / | 0.891µM* | / | / | / | 1µM*
COc1ccc(-c2csc3ncnc(N4CCN(c5cccc(OC)c5)CC4)c23)cc1 | -11.6% | 16.4µM* | 3.9% | 0.8% | -6.3 | 18.4µM*
O=C(COC(=O)c1ccc(S(=O)(=O)N2CCOCC2)cc1)NCc1ccco1 | -0.8% | -21.7% | / | -13.5% | -19.8 | 1.8%
C[C@H]1CN([C@@H](C)CO)C(=O)CCCn2cc(nn2)CO[C@@H]1CN(C)S(=O)(=O)c1ccc(Oc2ccccc2)cc1 | 14.5% | -22.2% | / | 3.0% | 3.9 | -0.8%
CC1CCN(c2ccc(NC(=O)c3ccc([N+](=O)[O-])o3)cc2)CC1 | 16.4µM* | 4.61µM* | 3.16µM* | 7.31µM* | -109.0* | 3.26µM*
O=C(c1ccc(-c2ccc([N+](=O)[O-])cc2)o1)N1CCCC(C(F)(F)F)C1 (stereo not given) | -3.4% | ? | -0.7% | -1.2% | -52.7* | ?
O=C(O)c1cc(Cl)c(Cl)cc1C(=O)Nc1cccc2cccnc12 | -1.8% | -13.0% | -2.4% | -2.9% | -0.4 | -27.1%
CCOc1ccccc1NC(=O)C(=O)CC(=O)c1ccc(OC)cc1 | -16.2% | ? | 2.3% | -13.7% | 27.9 | 20.6µM*
Cc1ccccc1-c1nc(CS(=O)(=O)CC(=O)Nc2c(C)cccc2C)c(C)o1 | / | ? | / | / | / | 18.4µM*
O=C(NC1CCCCC1)c1ccc2snnc2c1 | -2.4% | ? | -3.1% | -4.4% | -1.8 | ?
O=C(C(=O)N1CCN(c2ccccc2)CC1)c1ccccc1 | 27.8% | 13.6% | / | 18.5% | -6.8 | -0.7%
NC(=O)CN1C(=O)C2(SCC(=O)N2c2cccc(F)c2)c2ccccc21 (stereo not given) | / | 8.4% | / | / | / | 5.2%
Cc1nc2ccc(S(=O)(=O)N(CC(=O)Nc3cccc(Cl)c3)Cc3ccccc3)cc2s1 | / | ? | / | / | / | 16.4µM*
COc1ccc(-c2nnc(SCC(=O)NNC(=O)Cc3ccccc3)n2C)cc1OC | 9.8% | ? | -1.5% | 5.9% | -17.9 | 23.1µM*
Cc1cc(/C=N/n2c(COc3ccccc3C)nc3ccccc3c2=O)c(O)c([N+](=O)[O-])c1 | ? | 18.4µM* | ? | ? | 326.4 | 13µM*
CC(=O)Nc1ccc(C(=O)N2CCCC(c3cc(C(=O)NCc4cccnc4)no3)C2)cc1 (stereo not given) | 6.8% | -19.7% | / | 18.0% | 1.5 | -14.6%
CC1(C)CN(c2cccc(Br)c2)C1=O | 11.2% | 5.1% | 2.6% | 2.3% | -3.6 | -3.2%
O=C(Nc1ccccc1C(=O)OCc1cc(=O)n2c3c(sc2n1)CCCC3)c1ccccc1 | / | 20.6µM* | / | / | / | ?
SMILES | HT1080-NT tox | TDP1 cell CPT | uPA surface inh | HT1080 IDH1KD tx | IL-1B inflam inh | TDP1 cell noCPT
O=C(Nc1cccc(Cl)c1)c1cc2c(=O)[nH]c3ccccc3c2s1 | / | -1.4% | / | / | / | -17.5%
COc1ccc(-c2cc(C(=O)NN)[nH]n2)cc1OC | ? | -3.6% | 10µM* | ? | 18.1 | 1.4%
COCC(=O)Nc1cc(C(=O)N2CCOc3ccccc3C2)cc2nc(-c3cccnc3)n(C)c12 | / | -10.8%[9.04 µM] | / | / | / | -8.9%
COc1ccc(-c2nc3c4ccccc4ccn3c2Cc2ccccc2)cc1OC | ? | ? | / | ? | -14.5 | 16.4µM*
O=C(c1cc(C(F)(F)F)cc(C(F)(F)F)c1)N1CCC2(CC1)CCN(c1ccccn1)CC2 | / | 20.6µM* | / | / | / | 20.6µM*
COc1cccc(C(=O)COC(=O)CCC(=O)c2ccccc2)c1 | 0.8% | 20.3% | 8.9% | 0.0% | 11.0 | -19.8%
CCOc1ccc(CCNC(=O)c2cccc(-n3c(C)nc4cccnc43)c2)cc1 | / | 23.1µM* | / | / | / | 16.4µM*
Cn1cc(CNC2CCN(c3cccc(NC(=O)c4cccnc4)c3)CC2)cn1 | / | 6.6%[9.04 µM] | / | / | / | -1.8%
COc1ccc(-c2csc3ncnc(N4CCN(c5cccc(C)c5C)CC4)c23)cc1 | -0.9% | 14.6µM* | 2.3% | ? | 11.5 | ?
CCN(CC)CCCn1c2c(c(SCC(=O)Nc3nc4ccccc4s3)nc1=O)CCC2 | -19.4% | -84.6% | -3.6% | -8.9% | -51.2* | ?
COc1ccc2c(c1)c(=O)c(S(=O)(=O)c1ccc(Cl)cc1)cn2Cc1cc(C)ccc1C | / | -21.2% | / | / | / | ?
Cc1ccc(Cl)cc1NC(=O)COC(=O)CC1CCCCC1 | 0.9%[9.24 µM] | -5.3% | -6.0% | 7.2% | 0.0 | 14.4%
COc1ccc(S(=O)(=O)N(C(=O)c2ccncc2)c2ccc3oc(C)c(C(C)=O)c3c2)cc1 | / | 3.66µM* | / | / | / | 2.31µM*
COc1ccc(NC(=O)CN(C)C(=O)c2cc(-c3cccs3)nn2-c2ccccc2)cc1 | -9.0% | ? | -0.8% | -11.6% | ? | 14.6µM*
